Hit rate of the full screen: of about 320,000 compounds, about 7,600 (2.4%) were called active. Roughly 3% stayed inconclusive and do not appear here. Calls follow the shape of the dose curve; as a rule, active = well fitted activation curve with a large enough effect; inconclusive = small, poorly fitted or top-dose-only effect; inactive = no such curve, though single readings can be large or run the other way. The entries come from a sample that favours actives as a whole. Entries that show only a call come without a potency.
Potency is read from the fitted curve at half-maximal effect.

A short description of the experiment: qHTS Assay for NPC1 Promoter Activators. Also: nearly all actives have a fitted effect of over 60% in size. The settings on record: Huh7 NPC1 promoter luciferase reporter, 24 h; series mostly up to 9.22 µM. The procedure, abridged: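 Luciferase expression driven by the NPC1 promoter was measured in stably transfected Huh7 cells after a 24 h compound incubation, using a luciferase reagent and a luminescence read.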
Consider `Cc1ccc(C(=O)OCc2nc(N)nc(Nc3ccccc3C)n2)cc1`, for which the Potency result is “inactive”. Under `O=C(Nc1ccccc1-c1nc2ccccc2[nH]c1=O)c1cccs1` stands “inactive”; under `CC1CCCN(c2ccc(C(=O)NCCc3ccccc3)cn2)C1` (centres undefined), 3.16 µM (active); under `O=C(NC1CCCCCC1)c1cccnc1Sc1ccc(Cl)cc1`, “inactive”. Consider `CCCCc1ccc(NS(=O)(=O)c2cccc(C(=O)N3CCCN(C)CC3)c2)cc1`, for which the Potency result was “inactive”. With `COc1ccc(/C=N/OCC(=O)N(Cc2ccccc2)c2ccccc2C(=O)O)cc1` the entry was “inactive”; with `Cn1ccsc1=NC(=O)c1cc(S(=O)(=O)N2CCOCC2)ccc1Cl`, “inactive”; with `CC(=O)Nc1ccc(NC(=O)CSc2nnnn2C2CCCCC2)cc1`, “inactive”.

With `O=C(CN1CCN(S(=O)(=O)c2cccc(Cl)c2)CC1)N1CCCCC1`, the Potency result was “inactive”. For `O=C(CNC(=O)c1ccc(F)cc1)c1ccccc1`, the Potency was 1.41 µM (active). With `O=C(Cn1c(-c2ccc(Cl)cc2)noc1=O)N1CCN(c2ccccc2F)CC1` the entry was “inactive”; with `O=C(CN1C(=O)NC2(CCOc3ccccc32)C1=O)NCc1ccc(F)cc1` (centres undefined), “inactive”; with `COc1ccc(OCCCC(=O)Nc2cccc(S(=O)(=O)N3CCCCCC3)c2)cc1`, “inactive”. Under `Cc1sc2ncnc(SCC(=O)Nc3ccc(CN4CCCC4)cc3)c2c1C` stands “inactive”; under `O=C(Nc1ccc(NC(=O)c2cccs2)cc1)c1ccc2ccccc2c1`, “inactive”; under `CC1CN/C(=C\C(=O)c2ccc(Br)cc2)C(=O)N1` (centres undefined), 0.891 µM (active). As to `Oc1ccc(N=Cc2sc3ccccc3c2Cl)cc1`, the Potency result is “inactive”. Under `O=C(CSc1ccccc1)Nc1cccc(S(=O)(=O)N2CCOCC2)c1` stands “inactive”. With `O=C1C=C(c2cccc(Cl)c2O)C[C@@H](c2ccc(F)cc2)C1` the entry was “inactive”.

On to `C1=C(CCNc2ncnc3c2cnn3-c2ccccc2)CCCC1`, for which the Potency is 1.78 µM (active).

As for `O=S(=O)(c1ccc(SCc2ccccc2)nc1)N1CCCCCC1`, the Potency entry is “inactive”. Under `O=C(CCNC(=O)c1ccc(Cl)cc1)NC1CCCc2ccccc21` (centres undefined) stands “inactive”; under `Cc1ccc2c(c1)C1CN(C)CCC1N2S(=O)(=O)c1cccc(F)c1` (centres undefined), “inactive”; under `O=C(CSc1nc2ccccc2[nH]1)Nc1nc(-c2ccccc2)c(-c2ccccc2)o1`, “inactive”. Under `O=C(CSCc1ccccc1)N1CCc2ccccc21` stands 2.24 µM (active). With `CC(C)CNC(=O)C(=O)Nc1ccc(N(C)C)cc1` the figure was 3.98 µM (active).

As to `Cc1cc(C)cc(NC(=O)c2cccc(NC(=O)C3C4CC5OC(=O)C3C5C4)c2)c1` (centres undefined), the Potency result was “inactive”. With `COc1ccc2nc(NC(=O)[C@@H]3CCCN3C(=O)c3cccs3)sc2c1` the entry was “inactive”; with `CCOC(=O)CSc1nnc(CNc2nc(-c3ccccc3)cs2)n1C`, “inactive”.

Take `COc1ccc(/C=N/Nc2nc(-c3ccc(C)cc3)c(C#N)c(=O)[nH]2)cc1`: the Potency result is “inactive”. With `COc1cc(C(=O)NCC(c2ccco2)N2CCCC2)ccc1OCc1ccccc1` (centres undefined) the entry was “inactive”. Turning to `CC(=NCc1ccco1)c1c(C(F)(F)F)[nH]n(-c2nc3ccccc3s2)c1=O`, the Potency is 2.24 µM (active). Under `Cc1noc(NS(=O)(=O)c2ccc(N/C=C/C(=O)c3ccccc3)cc2)c1C` stands “inactive”; under `COc1ccc(Cl)cc1NC(=O)CN(C)C(=O)c1cc(-c2cccs2)nn1-c1ccccc1`, “inactive”. Turning to `CCc1nc(SCC(=O)NNC(=O)c2ccc(C)cc2)c2ccccc2n1`, the Potency entry was “inactive”. With `CC1CCCCC12NC(=O)N(CC(=O)OCC(=O)NCc1ccc(F)cc1)C2=O` (centres undefined) the entry was “inactive”; with `Cc1nonc1C1CCCN1C(=O)c1cc(COc2cccc(C(F)(F)F)c2)on1` (centres undefined), “inactive”. `Cc1cc(C(=O)CSc2nc(N)cc(=O)[nH]2)c(C)n1-c1cccc(F)c1`: the Potency entry was “inactive”.

With `O=C(/C=C/c1ccccc1[N+](=O)[O-])OCC(=O)N1CCCC1`, the Potency result was “inactive”. With `CC(C)(C)n1ncc2c(=O)n(Cc3c(Cl)cccc3Br)cnc21`, the Potency entry is “inactive”. With `Cc1cccc(NC(=O)c2ccccc2NC(=O)C(C)(C)C)n1` the entry was “inactive”.

Turning to `O=C(CN1CCCSc2ccccc21)N1CCN(S(=O)(=O)c2ccccc2)CC1`, the Potency entry was “inactive”. On to `COc1ccc(C2=NN(C(=O)CSc3nnnn3C)C(c3ccco3)C2)cc1` (centres undefined), for which the Potency result was “inactive”.

As to `CCC(C(=O)N1CCN(S(=O)(=O)c2sc(C(=O)O)c(C)c2C(=O)O)CC1)c1ccccc1` (centres undefined), the Potency result is “inactive”. In the case of `NC(=O)C1CCN(C(=O)c2ccc(F)c(S(=O)(=O)N3CCOCC3)c2)CC1`, the Potency entry is “inactive”. Under `O=C(CCNC(=O)c1ccccc1Cl)NCc1ccco1` stands “inactive”. Take `O=C(Nc1cccc(S(=O)(=O)N2CCCCC2)c1)c1ccc2c(c1)OCO2`: the Potency entry was “inactive”. Turning to `Cc1cccc(-c2nc(Nc3ccc(O)cc3)c3ccccc3n2)c1`, the Potency result was “inactive”. For the compound `COc1ccc(C(=O)Nc2nc(-c3ccc(S(=O)(=O)N4CCOCC4)cc3)cs2)cc1`, the Potency result is “inactive”.

With `Cc1occc1-c1nnc(SCC(=O)NC2(C#N)CCCC2)n1C`, the Potency entry is “inactive”. With `Cc1nn(C)cc1/C=N/NC(=O)c1sc2ccccc2c1Cl`, the Potency result is “inactive”. Turning to `CCOc1ccc(/C(O)=C2\C(=O)C(=O)N(c3ccc(OC)cc3)C2c2ccccc2[N+](=O)[O-])cc1` (centres undefined), the Potency was 0.398 µM (active).

On to `CSc1ccccc1OCc1cc(C(=O)N(C)CCc2c(C)n[nH]c2C)no1`, for which the Potency result is “inactive”. Under `O=C(NNC(=O)c1ccco1)Nc1ccccc1` stands “inactive”. In the case of `Cc1ccc(-n2c(SCC(=O)N3CCC(C(=O)O)CC3)nc3ccccc3c2=O)cc1C`, the Potency is 3.55 µM (active). Under `Cc1ccc(Nc2nc(-c3ccc(O)cc3O)cs2)nc1` stands 2 µM (active); under `Cc1n[nH]c(=O)c2c(NC(=O)CSc3cc(Cl)ccc3Cl)oc(C)c12`, “inactive”. Under `CN(c1ccccc1)S(=O)(=O)c1cccc(NC(=O)Cc2ccc(Cl)cc2)c1` stands “inactive”; under `O=S(=O)(c1ccc(SCc2ccc(Br)cc2)nc1)N1CCOCC1`, “inactive”; under `CC(C)C(=O)Nc1c(O)c2ccccc2[nH]c1=O`, “inactive”. With `CNS(=O)(=O)c1cccc(C(=O)OCCCC(=O)c2ccccc2)c1` the entry was “inactive”. Consider `O=C(Nc1ccon1)c1nc[nH]c1C(=O)NCc1ccccc1`, for which the Potency result was “inactive”.

Consider `CC(=O)c1cc2c(cc1N)OCO2`, for which the Potency entry was “inactive”. With `CCc1nc(Nc2ccc(NC(C)=O)cc2)c2oc3ccccc3c2n1` the entry was “inactive”; with `CCCCn1c(N)c(N(CC(C)C)C(=O)c2cnc(C)cn2)c(=O)[nH]c1=O`, “inactive”; with `O=C(N/N=C/c1cccc(OCc2ccccc2)c1)c1ccc(Br)o1`, “inactive”. Regarding `COc1cc(OC)cc(-c2nc(=S)n3ccsc3n2)c1`, the Potency result is “inactive”. With `O=C(CCc1nc2sc3c(c2c(=O)[nH]1)CCCC3)NCC(=O)Nc1ccccc1Br` the entry was “inactive”; with `COc1nc(N(C)C)nc(N2CC(=O)N(CCNS(=O)(=O)c3ccc(C)cc3)C2=N)n1`, “inactive”; with `Nc1cccc(CCc2nc3ccccc3[nH]2)c1`, “inactive”. Consider `Brc1ccc(-c2noc(-c3ccccc3)n2)o1`, for which the Potency is 2.24 µM (active). Under `CCOC(=O)c1ccc(NC2Nc3cc(C)nn3S2)cc1` (centres undefined) stands “inactive”; under `O=C(CNS(=O)(=O)c1ccc2c(c1)OCCCO2)N1CCN(c2ccc(F)cc2)CC1`, “inactive”; under `Cc1cc(C)cc(OCC(=O)OCC(=O)NC2CCCC2)c1`, “inactive”. On to `CN(CCC1CCOCC1)Cc1cn[nH]c1-c1ccc(-c2ccccc2)cc1`, for which the Potency result was “inactive”. With `O=C(CN1CCN(C2CCS(=O)(=O)C2)CC1)N1N=C(c2ccc(Cl)cc2)CC1c1ccco1` (centres undefined) the entry was “inactive”.

`CCCc1cc(C(=O)Nc2ccc(Cl)cn2)cs1`: the Potency was 0.501 µM (active). Consider `Cc1c2cnn(CC(=O)NCCCN3CC(C)CC(C)C3)c(=O)c2c(C)n1Cc1ccc(Cl)cc1` (centres undefined), for which the Potency entry was “inactive”. With `COCCn1c(C)cc(C2=NNC(=Nc3ccc(F)cc3)SC2)c1C` the figure was 2.51 µM (active); with `CCOc1ccc(C(=O)NCC(=O)N2CCN(c3ccc(C(F)(F)F)cn3)CC2)cc1`, “inactive”. With `CC(=O)c1cccc(S(=O)(=O)N2CCC(n3nnc4cc(F)ccc43)CC2)c1` the entry was “inactive”; with `O=C(N[C@@H](Cc1c[nH]c2ccccc12)C(=O)O)OCC1c2ccccc2-c2ccccc21`, “inactive”; with `Cc1ccc(SCC(=O)c2cc(C)c(OC(=S)N(C)C)c(C)c2)cc1`, 2.51 µM (active). Under `Cc1cc2nc(SCCN3CCOCC3)[nH]c2cc1C` stands 3.98 µM (active). Regarding `O=C(COC(=O)Cc1ccc(Br)cc1)Nc1ccc(N2CCOCC2)cc1`, the Potency entry was “inactive”. For the compound `O=C(O)c1ccc(N=NN2CCOCC2)cc1`, the Potency result is “inactive”. With `COc1cc(/C=N\Nc2ccc([N+](=O)[O-])cn2)ccc1OCC(=O)O` the entry was “inactive”; with `O=C(NNC(=O)c1cc(S(=O)(=O)N2CCCCC2)ccc1Cl)c1ccccc1O`, “inactive”. Turning to `CN(C)S(=O)(=O)c1ccc2oc(SCC(=O)Nc3ccccc3F)nc2c1`, the Potency is 3.16 µM (active).

As for `Cc1cccc(C(=O)O)c1[N+](=O)[O-]`, the Potency entry was “inactive”.

In the case of `O=C(COC(=O)c1ccccc1)c1ccc2c(c1)OCCO2`, the Potency was 0.316 µM (active). Under `CC(C)C(=O)Nc1cccc(C(=O)Nc2ccc3c(c2)OCO3)c1` stands 2.82 µM (active); under `CCOc1ccc2nc(C(=O)N3CCCC(C)C3)sc2c1` (centres undefined), 2 µM (active); under `CCc1ccc2oc(-c3ccc(N)cc3)nc2c1`, 0.708 µM (active). In the case of `O=C(NCCSc1ncc(-c2ccccc2)[nH]1)c1ccco1`, the Potency entry is “inactive”. `C=CCc1c(C)nc2cc(-c3ccccc3)[nH]n2c1=O`: the Potency was 1.78 µM (active). Under `CN(C(=O)COC(=O)CCCc1c[nH]c2ccccc12)c1c(N)n(Cc2ccccc2)c(=O)[nH]c1=O` stands “inactive”. With `O=C(COC(=O)c1ccc(N2CCCC2=O)cc1)c1ccc(OC(F)F)cc1` the entry was “inactive”. `CCN(C(=O)CSc1nc(N)cc(=O)[nH]1)C1CCS(=O)(=O)C1` (centres undefined): the Potency result is “inactive”. With `CC(=O)Nc1cccc(-c2csc(Nc3cccc(C)n3)n2)c1` the figure was 0.708 µM (active). Under `O=C(CNc1ccccc1N1CCCC1=O)Nc1cc(Cl)ccc1-n1cncn1` stands “inactive”; under `O=C(/C=C/c1ccc2c(c1)OCO2)NCc1cn2cc(Cl)ccc2n1`, “inactive”; under `COC(=O)CSc1nc(C)c2ccc(OC)cc2n1`, “inactive”. With `O=C(Nc1ccc(O)cc1)c1ccc(NC(=O)c2ccco2)cc1` the entry was “inactive”.

Consider `COc1ccc(CCNC(=O)CCc2ccccc2O)cc1OC`, for which the Potency result is “inactive”. Consider `CCN(CC(=O)Nc1c(F)cccc1F)C(=O)c1ccc(-c2ccc(C(C)=O)cc2)o1`, for which the Potency entry is “inactive”.

With `Cc1cccnc1CC(C)NC(=O)c1cc(COc2cncc(Cl)c2)on1` (centres undefined), the Potency entry was “inactive”. Under `COc1cc(C(=O)OCC(=O)NC23CC4CC(CC(C4)C2)C3)cc(OC)c1OC` stands “inactive”; under `CN1C(=O)/C(=C/C=C2\SCCN2C)OC1=S`, 3.98 µM (active).

These data come from PubChem BioAssay AID485313 (National Center for Advancing Translational Sciences (NCATS), 2010).
